Inconclusive results are not listed. Active and inactive are the calls of the source. Unless noted, calls come from the whole dose curve; as a rule, active = well fitted curve in the direction sought with a large enough effect in the repeat runs; inconclusive = weak or mixed curves; inactive = no such curve, though single readings can be large; an effect the other way counts as inactive or inconclusive.
Experiments:
[1] = qHTS assay to identify small molecule antagonists of the estrogen receptor alpha (ER-alpha) signaling pathway using the BG1 cell line in the presence of 0.1 nM 17-beta-estradiol - cell viability counter screen (AID 1259241); note: nearly all actives have a fitted effect of over 40% in size
Method in brief: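 VM7Luc4E2, 4,000 cells/well, phenol red-free medium + 10% charcoal-stripped FBS; 24 hr plating; cpd + 0.1 nM E2 final, 22 hr 37C/5% CO2; CellTiter-Fluor 30 min, fluorescence.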

[2] = qHTS assay to identify small molecule antagonists of the androgen receptor (AR) signaling pathway using the MDA cell line in the presence of 0.5 nM R1881 - cell viability counter screen (AID 1259242); note: nearly all actives have a fitted effect of over 45% in size
Method in brief: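 MDA-kb2 cells (human breast carcinoma, stably carrying MMTV-luciferase reporter) were exposed to compounds with 0.5 nM R1881 (final) for 16 hr at 37C, 0% CO2; viability then read as live-cell protease fluorescence (CellTiter-Fluor, 30 min) in the same wells.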

[3] = molecular target: Androgen receptor (Homo sapiens) (UniProt P10275); assay: qHTS assay to identify small molecule antagonists of the androgen receptor (AR) signaling pathway using the MDA cell line in the presence of 0.5 nM R1881 (AID 1259243); note: nearly all actives have a fitted effect of over 50% in size
Androgen receptor (Homo sapiens), sequence (P10275 whole entry, looked up): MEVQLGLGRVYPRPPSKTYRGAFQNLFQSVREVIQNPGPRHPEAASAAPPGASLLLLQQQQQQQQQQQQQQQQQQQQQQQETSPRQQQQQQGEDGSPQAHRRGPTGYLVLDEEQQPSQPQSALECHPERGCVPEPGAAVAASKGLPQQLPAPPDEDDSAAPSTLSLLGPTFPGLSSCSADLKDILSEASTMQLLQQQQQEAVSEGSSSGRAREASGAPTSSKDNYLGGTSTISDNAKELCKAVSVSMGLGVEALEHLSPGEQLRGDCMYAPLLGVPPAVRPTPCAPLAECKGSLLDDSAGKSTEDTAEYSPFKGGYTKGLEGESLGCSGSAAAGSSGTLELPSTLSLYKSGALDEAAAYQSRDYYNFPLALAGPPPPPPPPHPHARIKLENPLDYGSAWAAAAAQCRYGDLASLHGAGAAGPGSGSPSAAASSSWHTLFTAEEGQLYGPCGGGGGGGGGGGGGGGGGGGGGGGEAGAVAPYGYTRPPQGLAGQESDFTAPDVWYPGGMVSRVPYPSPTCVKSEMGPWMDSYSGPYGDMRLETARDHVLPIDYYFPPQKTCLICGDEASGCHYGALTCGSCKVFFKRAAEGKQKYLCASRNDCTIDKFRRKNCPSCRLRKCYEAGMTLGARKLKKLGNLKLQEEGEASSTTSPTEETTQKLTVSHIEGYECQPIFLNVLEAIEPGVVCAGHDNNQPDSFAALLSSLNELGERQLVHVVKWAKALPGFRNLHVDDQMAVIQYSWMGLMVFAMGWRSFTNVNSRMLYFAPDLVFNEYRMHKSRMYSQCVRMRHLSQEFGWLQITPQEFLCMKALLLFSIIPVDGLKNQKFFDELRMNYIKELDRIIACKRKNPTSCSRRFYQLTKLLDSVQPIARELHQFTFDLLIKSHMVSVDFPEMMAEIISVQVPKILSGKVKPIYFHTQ
Method in brief: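 MDA-kb2 human breast carcinoma cells carrying an MMTV-luciferase reporter (AR- and GR-responsive) were plated, rested 5 hr at 37C, dosed with compounds, then stimulated with 0.5 nM R1881 (final) for 16 hr; luminescence was read after ONE-Glo.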

[4] = molecular target: Estrogen receptor (Homo sapiens) (UniProt P03372); assay: qHTS assay to identify small molecule antagonists of the estrogen receptor alpha (ER-alpha) signaling pathway using the BG1 cell line in the presence of 0.1 nM 17-beta-estradiol (AID 1259244); note: nearly all actives have a fitted effect of over 50% in size
Estrogen receptor (Homo sapiens), sequence (P03372 whole entry, looked up): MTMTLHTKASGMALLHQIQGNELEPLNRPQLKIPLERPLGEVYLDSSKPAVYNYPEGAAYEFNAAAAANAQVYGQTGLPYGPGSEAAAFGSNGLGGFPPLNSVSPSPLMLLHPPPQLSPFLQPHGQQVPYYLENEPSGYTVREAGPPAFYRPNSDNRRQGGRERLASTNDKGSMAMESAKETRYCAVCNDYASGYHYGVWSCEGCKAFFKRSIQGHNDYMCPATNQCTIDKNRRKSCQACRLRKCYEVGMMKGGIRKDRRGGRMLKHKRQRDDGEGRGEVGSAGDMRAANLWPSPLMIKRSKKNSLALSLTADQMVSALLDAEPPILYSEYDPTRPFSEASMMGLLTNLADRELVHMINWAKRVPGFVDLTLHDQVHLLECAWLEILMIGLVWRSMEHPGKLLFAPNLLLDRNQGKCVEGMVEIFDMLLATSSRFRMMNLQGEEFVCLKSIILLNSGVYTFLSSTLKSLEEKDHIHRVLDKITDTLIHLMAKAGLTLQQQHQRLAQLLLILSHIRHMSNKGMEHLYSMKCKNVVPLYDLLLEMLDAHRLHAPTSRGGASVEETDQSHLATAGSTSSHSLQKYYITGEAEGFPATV
Method in brief: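 VM7Luc4E2 cells (endogenous full-length ER-alpha, stable 4xERE-luciferase) were grown 5 days in phenol red-free medium with charcoal-stripped FBS, then exposed 22 h at 37C to compounds plus 0.1 nM (final) 17beta-estradiol; ONE-Glo luminescence read-out.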

[5] = qHTS assay to identify small molecule HDAC inhibitors (AID 1259364); note: top concentration of the series differs between compounds; nearly all actives have a fitted effect of over 45% in size
Method in brief: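 Wild-type HCT-116 cells were plated overnight, exposed to compounds for 2 h at 37 °C, then given HDAC-Glo class I/II luminogenic reagent for 30 min at room temperature before luminescence was read.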

[6] = qHTS assay to identify small molecule HDAC inhibitors - cell viability counter screen (AID 1259365); note: series mostly up to about 92 µM; nearly all actives have a fitted effect of over 50% in size
Method in brief: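 Luminescence from CellTiter-Glo, developed 30min at room temperature, reports viability of wild-type HCT-116 cells treated 2hr with compounds at 37 C and 5% CO2 after overnight plating.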

[7] = qHTS assay to identify small molecule agonists of the sonic hedgehog signaling (Shh) pathway - cell viability counter screen (AID 1259366); note: nearly all actives have a fitted effect of over 50% in size
Method in brief: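 Cytotoxicity counter screen run in the same wells as the Shh reporter assay. NIH/3T3 cells carrying a Gli1 response element–driven luciferase were treated with DMSO-dissolved compounds for 24hr, and live-cell protease activity was measured with CellTiter-Fluor.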

[8] = qHTS assay to identify small molecule antagonists of the sonic hedgehog signaling (Shh) pathway - cell viability counter screen (AID 1259367); note: nearly all actives have a fitted effect of over 55% in size
Method in brief: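 After a 4 hr settling period, 3T3 Gli1-Luc cells were treated with DMSO-dissolved chemicals and conditioned medium, kept 24 hr at 37C in 5% CO2, and assayed for viability by CellTiter-Fluor fluorescence following 1 hr reagent incubation.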

[9] = qHTS assay to identify small molecule agonists of the sonic hedgehog signaling (Shh) pathway (AID 1259368; calls by dose curve; note: series mostly up to about 92 µM; nearly all actives have a fitted effect of over 15% in size)
Method in brief: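 NIH/3T3-derived 3T3Gli1-Luc cells carrying a stably integrated Gli1 response element–firefly luciferase reporter were plated, left 4 hr at 37 C, then given compounds in DMSO for 24 hr. Luminescence was read 30 min after adding luciferase reagent.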

[10] = qHTS assay to identify small molecule agonists of the androgen receptor (AR) signaling pathway in the presence of an antagonist - cell viability counter screen (AID 1259379); note: series mostly up to about 92 µM; nearly all actives have a fitted effect of over 25% in size
Method in brief: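 MDA-kb2 human breast carcinoma cells (stable MMTV-luciferase, AR/GR responsive) were seeded 3,000 cells/well, pre-incubated 5 hr at 37C without CO2, then given 3.0uM nilutamide and compounds at 15 concentrations for 16 hr. Viability was read by CellTiter-Fluor fluorescence.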

[11] = qHTS assay to identify small molecule antagonists of the estrogen receptor beta (ER-beta) signaling pathway - cell viability counter screen (AID 1259382); note: series mostly up to about 92 µM; nearly all actives have a fitted effect of over 55% in size
Method in brief: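 ER-beta-UAS-bla HEK293T cells (2,000/well, 2% charcoal-stripped FBS) were pre-incubated 6 hr at 37C, then given compound plus 1nM final 17-beta-estradiol for 16 hr. Viability was read in the same wells by CellTiter-Glo luminescence after 30 min at room temperature.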

[12] = molecular target: Estrogen receptor (Homo sapiens) (UniProt P03372); assay: qHTS assay to identify small molecule agonists of the estrogen receptor alpha (ER-alpha) signaling pathway in the presence of an antagonist (AID 1259383; calls by dose curve; note: top concentration of the series differs between compounds; nearly all actives have a fitted effect of over 15% in size)
Method in brief: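 VM7Luc4E2 cells (endogenous full-length ER-alpha, 4×ERE-luciferase) were precultured 5 days in phenol red-free medium with 10% charcoal-stripped FBS, given 10.0nM ICI-182,780 (final), then treated with compounds at 15 concentrations for 22hr at 37C; luminescence read with ONE-Glo.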

[13] = qHTS assay to identify small molecule agonists or antagonists of the thyroid stimulating hormone receptor (TSHR) signaling pathway - wild type cell line counter screen (AID 1259384; calls by dose curve)
Method in brief: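 Wild-type HEK293 cells were plated 18 h at 37 C/5% CO2, pin-dosed with compound plus Ro20-1724 medium, held 30 min at room temperature, then given cAMP-d2 and anti-cAMP-cryptate; fluorescence was read after 1 h. Fifteen concentrations, triplicate.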

[14] = qHTS assay to identify small molecule phospholipidosis (PLD) inducers (AID 1259344; active = well fitted curve in the direction sought with a large enough effect; an effect the other way counts as inactive or inconclusive)
Method in brief: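 HepG2 cells grown on collagen I take up LipidTOX Red while exposed to compound for 24 h; after fixation they are imaged at 20x and pit metrics are extracted.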

[15] = qHTS assay to identify small molecule antagonists of the sonic hedgehog signaling (Shh) pathway (AID 1259369; calls by dose curve; note: nearly all actives have a fitted effect of over 45% in size)
Method in brief: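 NIH/3T3-derived 3T3Gli1-Luc cells with stably integrated Gli1-Luc reporter were preincubated 4hr at 37 C, then given compounds in DMSO plus Shh conditioned medium and incubated 24hr. Firefly luciferase luminescence read after 30min reagent at room temperature.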

[16] = molecular target: Estrogen receptor beta (Homo sapiens) (UniProt Q92731); assay: qHTS assay to identify small molecule agonists of the estrogen receptor beta (ER-beta) signaling pathway (AID 1259377; active = well fitted activation curve with a large enough effect in the signal ratio in the repeat runs, not every such curve was filed as active; the % refers to the signal ratio)
Estrogen receptor beta (Homo sapiens), sequence (Q92731 whole entry, looked up): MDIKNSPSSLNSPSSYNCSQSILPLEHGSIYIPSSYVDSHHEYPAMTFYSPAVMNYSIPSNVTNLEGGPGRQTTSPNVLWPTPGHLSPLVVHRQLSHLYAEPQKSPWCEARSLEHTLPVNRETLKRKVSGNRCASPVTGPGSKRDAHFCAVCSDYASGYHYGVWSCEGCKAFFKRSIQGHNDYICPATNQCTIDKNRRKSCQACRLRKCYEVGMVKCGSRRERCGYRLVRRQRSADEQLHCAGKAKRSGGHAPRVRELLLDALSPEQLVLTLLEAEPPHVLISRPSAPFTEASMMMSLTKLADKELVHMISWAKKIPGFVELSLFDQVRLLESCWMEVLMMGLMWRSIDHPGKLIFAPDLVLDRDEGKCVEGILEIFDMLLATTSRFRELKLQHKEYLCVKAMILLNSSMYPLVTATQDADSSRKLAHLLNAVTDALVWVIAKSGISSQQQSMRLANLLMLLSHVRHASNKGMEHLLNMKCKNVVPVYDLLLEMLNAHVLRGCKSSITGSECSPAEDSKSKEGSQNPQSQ
Method in brief: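 HEK293T ER-beta-UAS-bla; 2% charcoal-stripped FBS; cells pre-incubated 6 hr, compound 16 hr, 37C/5% CO2; LiveBLAzer B/G FRET substrate 2 h RT; fluorescence intensity read.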

[17] = molecular target: Estrogen receptor beta (Homo sapiens) (UniProt Q92731); assay: qHTS assay to identify small molecule antagonists of the estrogen receptor beta (ER-beta) signaling pathway (AID 1259378; active = well fitted inhibition curve with a large enough effect in the signal ratio in the repeat runs, not every such curve was filed as active; the % refers to the signal ratio)
Method in brief: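 ER-beta-UAS-bla HEK293T (GripTite) cells in 2% charcoal-stripped FBS medium were preincubated 6 hr at 37C, dosed with compound, then stimulated with 1 nM E2 (final) for 16 hr; beta-lactamase reporter read by B/G FRET fluorescence after 2 hr substrate loading.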

[18] = qHTS assay to identify small molecule agonists of the estrogen receptor beta (ER-beta) signaling pathway - cell viability counter screen (AID 1259380); note: nearly all actives have a fitted effect of over 30% in size; note: potency is the fitted concentration of half-maximal effect
Method in brief: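 ER-beta-UAS-bla HEK293T cells in medium with 2% charcoal-stripped FBS were preincubated 6 hr at 37C, dosed with compound in DMSO for 16 hr, then after the bla read, CellTiter-Glo was added for 30 min at room temperature; luminescence recorded.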

[19] = molecular target: Thyrotropin receptor (Homo sapiens) (UniProt P16473); assay: qHTS assay to identify small molecule antagonists of the thyroid stimulating hormone receptor (TSHR) signaling pathway (AID 1259385; calls by dose curve; note: nearly all actives have a fitted effect of over 20% in size)
Thyrotropin receptor (Homo sapiens), sequence (P16473 whole entry, looked up): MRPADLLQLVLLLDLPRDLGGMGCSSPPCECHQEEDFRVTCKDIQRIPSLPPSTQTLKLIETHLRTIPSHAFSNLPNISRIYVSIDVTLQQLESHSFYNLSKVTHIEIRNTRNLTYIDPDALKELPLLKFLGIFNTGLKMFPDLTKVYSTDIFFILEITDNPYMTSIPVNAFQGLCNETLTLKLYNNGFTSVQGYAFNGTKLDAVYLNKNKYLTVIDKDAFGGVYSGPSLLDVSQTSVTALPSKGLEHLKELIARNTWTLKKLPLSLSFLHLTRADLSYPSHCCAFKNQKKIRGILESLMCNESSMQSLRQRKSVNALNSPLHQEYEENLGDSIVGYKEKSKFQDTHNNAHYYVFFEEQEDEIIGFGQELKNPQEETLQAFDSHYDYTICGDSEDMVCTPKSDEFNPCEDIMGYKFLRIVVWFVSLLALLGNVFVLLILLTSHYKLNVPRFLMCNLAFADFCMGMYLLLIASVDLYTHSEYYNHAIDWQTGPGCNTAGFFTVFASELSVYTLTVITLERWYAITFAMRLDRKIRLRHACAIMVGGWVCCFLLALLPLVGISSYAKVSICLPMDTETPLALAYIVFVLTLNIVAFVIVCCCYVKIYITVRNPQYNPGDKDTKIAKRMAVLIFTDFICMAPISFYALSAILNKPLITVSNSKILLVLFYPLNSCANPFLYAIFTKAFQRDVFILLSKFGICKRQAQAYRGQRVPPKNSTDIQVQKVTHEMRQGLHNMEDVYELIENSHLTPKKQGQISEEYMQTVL
Method in brief: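 TSHR-HEK293 cells were plated and held 18 h at 37C/5% CO2, then given compound plus Ro20-1724 and stimulated with TSH at 1.5 ng/mL final. After 30 min at room temperature, cAMP was detected with cAMP-d2/anti-cAMP-cryptate (1 h) by fluorescence.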

[20] = molecular target: Androgen receptor (Homo sapiens) (UniProt P10275); assay: qHTS assay to identify small molecule agonists of the androgen receptor (AR) signaling pathway in the presence of an antagonist (AID 1259381; calls by dose curve; note: nearly all actives have a fitted effect of over 15% in size)
Method in brief: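 MDA-kb2 human breast carcinoma cells carrying an MMTV-luciferase reporter (AR- and GR-responsive) were treated with compounds at 15 concentrations plus 3.0uM final nilutamide for 16hr at 37C without CO2; luminescence was read after ONE-Glo addition.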

Measured: Potency

O=C(OCC(O)CO)c1ccccc1Nc1ccnc2c(C(F)(F)F)cccc12 (stereo not drawn)
inactive: [1] | [2] | [3] | [4] | [5] | [6] | [7] | [8] | [9] | [10] | [11] | [12] | [13]

COc1cc(C(=S)N2CCOCC2)cc(OC)c1OC
inactive: [1] | [2] | [4] | [14] | [5] | [6] | [7] | [8] | [9] | [15] | [16] | [17] | [10] | [18] | [11] | [12] | [13] | [19]

C[C@H](CCC(=O)O)[C@H]1CC[C@H]2[C@@H]3C(=O)C[C@@H]4CC(=O)CC[C@]4(C)[C@H]3CC(=O)[C@]12C
inactive: [1] | [2] | [4] | [14] | [5] | [6] | [7] | [8] | [9] | [15] | [16] | [17] | [10] | [18] | [11] | [12] | [13] | [19]

CC(S)C(=O)NCC(=O)O (stereo not drawn)
inactive: [1] | [2] | [3] | [14] | [5] | [6] | [7] | [8] | [9] | [15] | [16] | [17] | [18] | [20] | [11] | [13] | [19]

CCCC/C=C/C=C\C=O
inactive: [1] | [2] | [3] | [4] | [5] | [6] | [7] | [8] | [9] | [16] | [10] | [20] | [11] | [12] | [13] | [19]

NNc1nnc(NN)c2ccccc12
inactive: [1] | [2] | [4] | [14] | [5] | [6] | [7] | [8] | [9] | [15] | [16] | [17] | [10] | [18] | [11] | [13] | [19]

O=C(O)C(=O)Cc1ccccc1
inactive: [1] | [2] | [3] | [4] | [5] | [6] | [7] | [8] | [9] | [16] | [17] | [10] | [18] | [11] | [12] | [13] | [19]

O=C(CS(=O)Cc1ccco1)NC/C=C\COc1cc(CN2CCCCC2)ccn1 (stereo not drawn)
inactive: [1] | [2] | [4] | [14] | [5] | [6] | [7] | [8] | [9] | [15] | [16] | [17] | [10] | [18] | [11] | [12] | [13] | [19]

CCN(CC)CC(=O)Nc1c(C)cccc1C
inactive: [1] | [2] | [3] | [14] | [5] | [6] | [7] | [8] | [9] | [15] | [16] | [17] | [10] | [18] | [11] | [13] | [19]

COc1cc2c(cc1OC)C(=O)CC2
inactive: [1] | [2] | [3] | [5] | [6] | [7] | [8] | [9] | [15] | [10] | [18] | [12] | [13] | [19]

COc1nccnc1NS(=O)(=O)c1ccc(N)cc1
inactive: [1] | [2] | [3] | [14] | [5] | [6] | [7] | [8] | [9] | [15] | [16] | [17] | [10] | [18] | [20] | [11] | [13] | [19]

N#Cc1ccc(C(=O)O)cc1
inactive: [1] | [2] | [3] | [5] | [6] | [7] | [8] | [9] | [15] | [16] | [17] | [10] | [18] | [11]

CC(=O)CCCCn1c(=O)c2c(ncn2C)n(C)c1=O
inactive: [1] | [2] | [4] | [14] | [5] | [6] | [7] | [8] | [9] | [15] | [16] | [17] | [10] | [18] | [11] | [12] | [13] | [19]

CC/C=C\CC1=C(C)CCC1=O
inactive: [1] | [2] | [3] | [5] | [6] | [7] | [8] | [9] | [15] | [16] | [17] | [10] | [18] | [11] | [13] | [19]

CC(C)NCC(O)COc1cccc2[nH]ccc12 (stereo not drawn)
inactive: [1] | [2] | [3] | [14] | [5] | [6] | [7] | [9] | [15] | [16] | [17] | [10] | [18] | [11] | [13] | [19]

Cc1cccc(OCC(O)CNC(C)(C)C)c1C (stereo not drawn)
inactive: [1] | [2] | [3] | [5] | [6] | [7] | [8] | [9] | [15] | [10] | [11] | [13] | [19]
active: [18] 13.3 µM

C#CC(C)N(C)C(=O)Nc1ccc(Cl)cc1 (stereo not drawn)
inactive: [1] | [2] | [3] | [6] | [7] | [8] | [9] | [15] | [16] | [17] | [10] | [20]

— PubChem BioAssay (Tox21)
